Screening data as filed in PubChem.
Shown are actives, neighbours in structure and some others; about 18% of the full set was active somewhere.
Six1-Eya2 inh: blocks human Six1 binding to Eya2; activity change, % (concentration not given with the values); hit rate 0.56% among 360,000; Q15475+O00167; AID 651725; AlphaScreen GST-Six1/His-Eya2 binding, biochemical; active compounds read low; in the data active means activity change below about -65%; inconclusive means mostly about -30% to -63%
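AlphaScreen with GST-Six1 and His-Eya2 (5X mix: 250 nM and 500 nM), glutathione donor and nickel acceptor beads; buffer 50 mM Tris pH 8.0, 300 mM NaCl, 1 mM TCEP; 1 h at 37 C in the dark.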
TDP1 inh: TDP1 (human) enzyme inhibition | Q9NUW8 | Potency, µM (highest dose often 130 µM), usual class: inhibitors | hit rate 0.28% among 350,000 | recombinant TDP1, AlphaScreen DNA substrate cleavage | AID 485290; further: nearly all actives have a fitted effect of over 40% in size
Target sequence (Q9NUW8 whole entry, looked up): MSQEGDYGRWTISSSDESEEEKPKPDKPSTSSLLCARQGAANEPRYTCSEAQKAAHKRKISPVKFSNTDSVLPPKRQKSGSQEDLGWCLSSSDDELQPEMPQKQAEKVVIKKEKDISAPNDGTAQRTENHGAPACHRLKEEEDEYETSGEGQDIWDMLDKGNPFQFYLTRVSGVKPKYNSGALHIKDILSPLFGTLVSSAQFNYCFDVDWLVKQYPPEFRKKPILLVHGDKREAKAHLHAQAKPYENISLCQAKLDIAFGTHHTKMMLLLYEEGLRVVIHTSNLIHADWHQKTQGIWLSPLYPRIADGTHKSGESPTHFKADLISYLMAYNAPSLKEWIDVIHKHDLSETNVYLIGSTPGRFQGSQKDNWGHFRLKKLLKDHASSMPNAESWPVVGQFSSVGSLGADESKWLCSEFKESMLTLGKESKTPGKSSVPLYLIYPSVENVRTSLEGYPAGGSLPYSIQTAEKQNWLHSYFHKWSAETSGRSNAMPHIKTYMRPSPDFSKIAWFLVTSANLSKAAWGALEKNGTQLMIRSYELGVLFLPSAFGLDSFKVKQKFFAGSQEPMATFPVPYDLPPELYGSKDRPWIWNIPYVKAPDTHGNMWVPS
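Signal: AlphaScreen proximity between streptavidin donor and anti-FITC acceptor beads on intact substrate. Reaction: Tdp1 1 nM, substrate 15 nM final, 5 min RT after 15 min compound preincubation.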
TDP1 cell noCPT: qHTS for Inhibitors of human tyrosyl-DNA phosphodiesterase 1 (TDP1): qHTS in cells in absence of CPT. Potency, µM (titrated, usually from 46.2 µM), usual class: inhibitors. DT40 Tdp1-/- hTDP1 cells, no CPT, ATP luminescence, 48 h. hit rate 15% among 420,000; further: nearly all actives have a fitted effect of over 55% in size
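Growth kinetics read by CellTiter-Glo luminescence after ≥48 hr at 37 °C. Cells: DT40 Tdp1-/- stably carrying human TDP1, 400 per well, compound exposure in the absence of CPT (DMSO vehicle).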
CtBP-E1A blk: inhibitors of CtBP/E1A interaction. AlphaScreen GST-E1A/His-CtBP binding, 1536-well; active compounds read low. activity change, % (no concentration beside the values). hit rate 0.49% among 340,000. AID 651724; in the data active means activity change below about -65%; inconclusive means mostly about -30% to -63%
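Protein mix (5X: 125 nM each GST-E1A, His-CtBP) was incubated with pinned compound 2 h at 37 deg C in dark, in 50 mM Tris pH 8.0 buffer with 300 mM NaCl. Glutathione donor and nickel acceptor beads followed; AlphaScreen signal read after 1 h.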
TDP1 cell CPT: DT40-hTDP1 cell growth loss with CPT; hit rate 12% among 420,000; chicken DT40 Tdp1-/-;hTDP1 cells + 20 nM CPT, ATP luminescence, 48 h; Potency, µM (top dose mostly 46.2 µM), most hits filed as inhibitors; AID 686979; further: nearly all actives have a fitted effect of over 55% in size
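Chicken DT40 Tdp1-/- cells stably complemented with human TDP1 were seeded at 400 cells/well in medium containing 20 nM camptothecin, exposed to pin-transferred compounds, and grown at 37 °C for at least 48 hr. Viability was read as ATP luminescence.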
IL-1B inflam inh: inflammasome signaling inhibition, IL-1 beta readout; THP-1 LPS/ATP IL-1B secretion, AlphaLISA, 16 h; active compounds read low; activity change, % at 57.5 µM; hit rate 4.7% among 360,000; in the data active means activity change below about -50%; inconclusive means mostly about -30% to -49%
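Secreted IL-1B measured by AlphaLISA bead assay after 16 h compound exposure of THP-1 cells; compounds (final up to 57.5 uM) added 1 h before LPS (250 ng/mL) and ATP (1.25 mM) stimulation; lower signal means less secretion.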
Hits are given with their value; n = inactive; u = inconclusive; x = no result shown; ! = not confirmed by another sample; [ ] = dose if it differs, or a comment. Unless noted, the call rests on the fitted dose curve; in most records, active means well fitted curve in the direction sought with a large enough effect; inconclusive means small, poorly fitted or top-dose-only effect, or another doubt; inactive means no such curve, though single readings can be large; an effect the other way counts as inactive or inconclusive.

SMILES	Six1-Eya2 inh	TDP1 inh	TDP1 cell noCPT	CtBP-E1A blk	TDP1 cell CPT	IL-1B inflam inh
Cc1ccc(CN=c2c([N+](=O)[O-])nn(-c3ccc(Cl)cc3)n2O)cc1	n	n	u	n	u	n
COc1ccc(NC(=O)c2oc3ccccc3c2NC(=O)c2cc3ccccc3o2)c(OC)c1	x	n	n	x	n	x
Cc1cc(SCc2ccc(Cl)cc2Cl)nc(=O)[nH]1	n	n	10µM	x	u	n
O=C1c2ccccc2S(=O)(=O)c2cc(N3CCOCC3)ccc21	n	x	21µM	n	12µM	u
CC(=O)/C(C#N)=C1\NC(=O)C(Cc2ccc(C)c(C)c2)S1 (configuration not stated)	n	n	0.073µM	n	0.58µM	n
COc1cc(/C(C)=N/NC(=O)CN2CCN(S(=O)(=O)c3ccc(C)cc3)CC2)ccc1O	n	n	n	n	n	n
Cc1nc(N/N=C/c2ccccc2)nc(N(C)c2ccccc2)c1[N+](=O)[O-]	n	n	n	n	n	n
COc1ccc(S(=O)(=O)NC(N)=NCCc2ccc(OC)c(OC)c2)cc1	x	n	x	x	x	x
CC(C)(C)c1ccccc1NC(=S)NCc1ccccc1	n	n	18.4µM	n	u	n
Cc1nc2ccc(C(=O)OCC(=O)N(C)c3ccccc3)cc2nc1C	n	n	u	n	u	n
CCn1c(SC)nnc1-c1nnc(SC)n1CC	n	n	n	n	n	n
Oc1ccc(-c2cnccn2)cc1CN1CCN(C2CCCCC2)CC1	x	x	n	x	n[9.04 µM]	x
CCOc1cc(Br)c(C(C)NC(=O)c2cccnc2)cc1OCC (configuration not stated)	n	x	23.1µM	n	18.4µM	n
COc1ccc2c(c1)OC[C@H]1[C@H]2N2C(=O)CN(Cc3ccc(F)cc3)C(=O)[C@@]2(C)[C@H]1c1ccccc1	n	n	u	x	u	n
Cc1ccc(N2CCN(C(C(=O)Nc3c(C)cccc3C)c3cc4ccccc4o3)CC2)cc1 (configuration not stated)	n	x	13µM	n	13µM	n
Cc1cccc(NC(=O)c2sc3nc(-c4ccccc4)cn3c2C)n1	n	n	u	n	u	-58.6
Cc1ccc2oc(=O)n(CCOc3ccccc3)c2c1	n	n	n	n	n	n
COc1ccc(Nc2ncnc3sccc23)c(OC)c1	n	n	n	n	n	n
Cc1ccc(CSCC(=O)Nc2ccc(F)cc2)cc1	n	n	n	n	n	n
O=C(CSCc1ccc(F)cc1)N1CCc2c([nH]c3ccccc23)C1c1ccccc1 (configuration not stated)	x	n	14.6µM	x	20.6µM	x
COc1ccccc1CNC(=O)C1CC(c2cccc([N+](=O)[O-])c2)=NO1 (configuration not stated)	n	n	23.1µM	n	16.4µM	n
OC1CCCC1NCc1ccnc2cc(Cl)ccc12 (configuration not stated)	n	x	16.4µM	n	u	n
CCCCc1ncc(CN2CCC(n3nccc3NC(=O)C(OC)c3ccccc3)CC2)[nH]1 (configuration not stated)	n	n	n	n	n	n
CCOc1ccc(NC(=S)NNC(=O)c2ccc(Br)cc2)cc1	n	n	u	n	n	-64
COCC(C)Nc1ncnc2c1cnn2-c1ccc(Cl)cc1 (configuration not stated)	n	n	u	n	u	-56.8
SMILES	Six1-Eya2 inh	TDP1 inh	TDP1 cell noCPT	CtBP-E1A blk	TDP1 cell CPT	IL-1B inflam inh
O=C(CSc1ncccn1)N/N=C/c1cccc([N+](=O)[O-])c1	n	n	n	n	n	n
CCCNC(=O)Cn1cnc2sc(C(=O)N3CCCC(C(=O)OCC)C3)c(C)c2c1=O (configuration not stated)	n	n	n	n	n	n
c1ccc(Nc2ncnc3sccc23)cc1	n	n	n	n	n	n
Cc1ccc(C(=O)NC(=S)Nc2ccccc2N2CCOCC2)cc1C	n	n	u	n	26µM	n
Cc1ccc2c(c1)NC(=O)C(CC(=O)Nc1ccccc1Cl)O2 (configuration not stated)	x	n	n	x	n	x
N=c1n(CCN2CCCCC2)c2ccccc2n1CC(O)c1ccc(Cl)c(Cl)c1 (configuration not stated)	n	n	8.2µM	n	3.7µM	-68
Cc1ccc(S(=O)(=O)N(C)CCCC(=O)Nc2ccccn2)cc1	n	x	n	n	n	n
C/[N+]([O-])=C\c1cccc(OCCN2CCN(c3ncc(C(F)(F)F)cc3Cl)CC2)c1	n	x	u	n	n	-51
Cc1cccc(-n2c(C)cc(C(=O)NC3CCCCC3)c2C)c1	n	n	13µM	n	u	-90.1
O=S(=O)(c1cccc(-c2nnc(SCc3ccc(Cl)cc3)o2)c1)N1CCCCC1	n	n	23.1µM	n	8.2µM	n
COc1ccc2nc(N(CCN(C)C)C(=O)c3ccc4ncsc4c3)sc2c1	n	x	n	n	n	n
COc1ccc(-c2nc(CSCC(=O)N3CCN(c4ccccc4F)CC3)c(C)o2)cc1	x	n	8.2µM	x	16.4µM	x
Cn1cccc1/C=C1\SC(=O)N(c2ccccc2)C1=O	n	n	u	n	n	n
Cc1cc(C)c2c(=O)cc(CSCC(=O)Nc3ccccc3Cl)[nH]c2c1	x	n	n	x	n	x
CCOC(=O)c1nc(N)c(=O)n(-c2ccccc2)n1	n	n	n	n	n	n
CCCCCC(=O)NC(NC(=S)Nc1ccc(S(N)(=O)=O)cc1)C(Cl)(Cl)Cl (configuration not stated)	n	n	n	n	n	n
C[C@@H](C(=O)Nc1nc(-c2ccccn2)cs1)N1C(=O)C2CCCCC2C1=O (some centres not stated)	-90.4	n	u	-89.6	u	n
C=CCNc1ncnc2c1[nH]c1ccc(Cl)cc12	n	n	23µM	n	u	-122
COc1cc(CC(=O)OCC(=O)N2CC(C)CC(C)C2)cc(OC)c1OC (configuration not stated)	n	x	u	n	u	n
CSc1ccccc1OCc1cc(C(=O)NCCc2nc(C)cc(C)n2)no1	n	x	u	x	u	n
Cc1ccccc1NC(=O)CSC1=Nc2ccccc2C2=NC(CCC(=O)NCc3ccccc3)C(=O)N12 (configuration not stated)	x	n	u	x	n	x
N#CC(=Cc1ccncc1)c1ccccc1	n	x	n	n	n	-74
O=C(NCc1cccnc1)c1nc(-c2ccc(C(F)(F)F)cc2)no1	n	n	13µM	n	15µM	n
Cn1c(=O)oc2cc(S(=O)(=O)NCCC(=O)Nc3ccc4c(c3)OCCO4)ccc21	n	n	n	n	n	n
